Experimental data taken from PubChem BioAssay AID431 (Sanford-Burnham Center for Chemical Genomics, 2006).
Out of some 63,000 compounds screened, about 1,100 (1.7%) were called active. The full list was thinned out, with actives kept by preference. Potency and affinity values are given separately. Unmarked numbers belong to inactive results.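 Rule for the calls: active = compounds whose percent cytotoxicity in the single-dose primary screen, scaled between solvent and toxic-drug controls, exceeds 50; inactive = the rest.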

Assay: cytotoxicity in KRAS-transformed pancreatic duct cells, primary screen, cell-based, fluorescence, HTS (AID 431);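 note: 0% = DMSO solvent wells and 100% = doxorubicin-treated wells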
Conditions: HPDE-C7K KRASV12 cells, Alamar Blue viability, 48 h; at 10 µM; stronger effect = higher value
`O=C(O)c1ccc(Cl)c(S(=O)(=O)NCc2ccco2)c1` gave a cytotoxicity of -11.1%.
`CC(=O)c1sc(NC(=O)C=C(C)C)nc1C` showed a cytotoxicity of -0.4%.
With `CCCN(CCC)S(=O)(=O)c1ccc(C(=O)Nc2nnc(CSC)o2)cc1` the cytotoxicity was 2.7%.
`CCn1c(CNc2nc(-c3ccccc3)cs2)nnc1SCC(=O)NCc1ccco1` gave a cytotoxicity of -32.7%.
`O=S(=O)(Nc1cccc2ncccc12)c1cccs1` gave a cytotoxicity of 25.3%.
`c1ccc(Nc2nc(N3CCOCC3)nc(N3CCOCC3)n2)cc1` gave a cytotoxicity of 5%.
Molecule `CCOC(=O)c1oc2c(C)c(O)ccc2c(=O)c1-c1nncn1-c1ccccc1` has a cytotoxicity of -6.3%.
Work on `CN(C)CCNc1nc(-c2ccco2)c2c(c1C#N)CC(C)(C)OC2` yielded a cytotoxicity of -0.3%.
Work on `O=C(CCN1Cc2ccccc2C1)c1ccc2c(c1)OCCO2` yielded a cytotoxicity of -11.8%.
Work on `CCCCOc1ncnc2c1[nH]c1ccc(F)cc12` yielded a cytotoxicity of 5%.
With `Cc1cc2nc(NC3=NCN(Cc4ccc5c(c4)OCO5)CN3)nc(C)c2cc1C` the cytotoxicity was 90% (active).
Molecule `CCOC(=O)N1CCN(C(=O)c2cn(C)c(=O)c3c2c2ccccc2n3C)CC1` has a cytotoxicity of 4.1%.
`Cc1ccc(S(=O)(=O)Nc2ccc3nc(N)sc3c2)cc1` showed a cytotoxicity of 4.4%.
For `CCCNC(=O)c1[nH]c(C)c(C(C)=O)c1C`, the cytotoxicity was 7.9%.
In the case of `COc1ccc2c(c1)c1ncnc(N3CCN(Cc4ccc5c(c4)OCO5)CC3)c1n2C`, the cytotoxicity is reported as 43.1%.
In the case of `CCCn1c(=O)c(C(=O)Nc2nnc(C)s2)c(O)c2ccccc21`, the cytotoxicity is reported as 62.2% (active).
Molecule `COc1cc(OC)cc(C(=O)Nc2ncc3c(n2)CC(C)CC3=O)c1` (stereo unspecified) has a cytotoxicity of 18.9%.
Work on `O=C(CC(c1ccco1)C1CCCCC1=O)c1ccco1` (stereo unspecified) yielded a cytotoxicity of 14.2%.
With `Cc1ccc2c(c1)[nH]c1c(N3CCN(Cc4ccc5c(c4)OCO5)CC3)ncnc12` the cytotoxicity was 9.5%.
`C=CCNC(=O)c1c(N)n(-c2ccc3c(c2)OCO3)c2nc3ccccc3nc12` showed a cytotoxicity of -6.4%.
For `Cc1cccc(-n2nnc(C(=O)Nc3ccc(F)cc3)c2N)c1`, the cytotoxicity was 4.2%.
With `C=Cn1ccnc1P(=S)(c1ccc2c(c1)c1ccccc1n2CC)c1nccn1C=C` the cytotoxicity was 63.9% (active).
Work on `Cc1sc2ncnc(SCc3ccco3)c2c1C` yielded a cytotoxicity of -15.5%.
Work on `CCNC(=O)CCC(=O)Nc1cc(Cl)ccc1C` yielded a cytotoxicity of -14.8%.
For `COC(=O)CSc1nnc(SCc2ccccc2)s1`, the cytotoxicity was -19.9%.
In the case of `O=C(CC(c1ccccc1)c1cc(Cl)ccc1O)N1CCOCC1` (stereo unspecified), the cytotoxicity is reported as 10.5%.
In the case of `CCCOc1ccc(N2C(=O)C3ON(c4ccccc4)C(c4ccc(O)c(OC)c4)C3C2=O)cc1` (stereo unspecified), the cytotoxicity is reported as 81.7% (active).
For `CS(=O)(=O)N1CCc2cc(C(=O)O)ccc21`, the cytotoxicity was 8.3%.
With `Cc1ccc(C(=O)Nc2cccc(C(=O)NCc3ccco3)c2)cc1` the cytotoxicity was 66.2% (active).
Molecule `COC(=O)Nc1ccc(S(=O)(=O)N2CCN(C)CC2)cc1` has a cytotoxicity of 10.6%.
In the case of `N#Cc1nc(-c2ccc(F)cc2)oc1N1CCCC1`, the cytotoxicity is reported as 3.4%.
